BLM inh: inhibitors of human Bloom syndrome helicase BLM; Potency, µM (highest dose often 56.1 µM), for the others: at the top dose activity change, negative = inhibition, most hits filed as inhibitors; AID 2528; 0.2% of 350,000 active; P54132; recombinant BLM DNA unwinding, fluorescence dequenching;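 note: plate controls were vehicle for no effect and no enzyme for full effect; nearly all actives have a fitted effect of over 35% in size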
Target sequence (P54132 whole entry, looked up): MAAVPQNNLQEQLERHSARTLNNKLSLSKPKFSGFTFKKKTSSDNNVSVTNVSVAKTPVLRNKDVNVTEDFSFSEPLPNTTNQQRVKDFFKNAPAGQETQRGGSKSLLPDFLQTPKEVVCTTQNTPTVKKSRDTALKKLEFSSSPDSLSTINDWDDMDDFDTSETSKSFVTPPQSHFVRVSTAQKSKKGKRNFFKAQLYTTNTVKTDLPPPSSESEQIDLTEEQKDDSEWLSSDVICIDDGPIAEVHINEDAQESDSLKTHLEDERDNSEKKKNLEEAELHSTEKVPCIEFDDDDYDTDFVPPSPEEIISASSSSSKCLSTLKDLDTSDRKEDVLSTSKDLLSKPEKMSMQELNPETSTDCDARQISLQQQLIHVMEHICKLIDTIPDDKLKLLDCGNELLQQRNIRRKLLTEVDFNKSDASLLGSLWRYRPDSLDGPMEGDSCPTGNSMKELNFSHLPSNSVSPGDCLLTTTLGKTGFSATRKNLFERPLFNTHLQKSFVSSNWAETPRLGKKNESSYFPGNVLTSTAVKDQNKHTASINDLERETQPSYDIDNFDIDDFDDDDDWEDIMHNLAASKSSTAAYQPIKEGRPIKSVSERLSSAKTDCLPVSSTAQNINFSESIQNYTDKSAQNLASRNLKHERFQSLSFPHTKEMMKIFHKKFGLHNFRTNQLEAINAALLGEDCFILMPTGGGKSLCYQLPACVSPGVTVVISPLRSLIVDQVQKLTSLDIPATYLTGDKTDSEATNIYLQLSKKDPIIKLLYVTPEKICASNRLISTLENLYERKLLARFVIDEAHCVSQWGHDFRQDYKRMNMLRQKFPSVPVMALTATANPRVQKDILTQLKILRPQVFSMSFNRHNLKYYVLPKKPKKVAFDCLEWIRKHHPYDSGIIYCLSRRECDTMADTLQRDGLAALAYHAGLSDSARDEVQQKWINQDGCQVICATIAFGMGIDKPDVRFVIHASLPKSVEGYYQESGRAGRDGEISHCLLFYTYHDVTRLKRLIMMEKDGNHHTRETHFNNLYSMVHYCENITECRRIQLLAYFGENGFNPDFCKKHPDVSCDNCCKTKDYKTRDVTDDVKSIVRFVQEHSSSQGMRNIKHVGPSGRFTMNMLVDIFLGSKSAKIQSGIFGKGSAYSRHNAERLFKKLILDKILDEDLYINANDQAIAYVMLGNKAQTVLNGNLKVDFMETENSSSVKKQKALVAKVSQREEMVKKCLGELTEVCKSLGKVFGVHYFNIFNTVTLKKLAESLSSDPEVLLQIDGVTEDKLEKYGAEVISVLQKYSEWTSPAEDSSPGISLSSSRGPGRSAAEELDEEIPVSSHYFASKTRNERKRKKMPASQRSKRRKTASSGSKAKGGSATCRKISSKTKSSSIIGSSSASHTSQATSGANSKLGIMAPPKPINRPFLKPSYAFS
RECQ1 helicase: RECQ1 (human) helicase inhibition | RECQ1 DNA unwinding, red fluorescence kinetic read | 0.54% of 240,000 active | Potency, µM (series often up to 57.3 µM), inactives show at the highest dose activity, negative = inhibition, usual class: inhibitors;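 note: plate controls were vehicle for no effect and no enzyme for full effect; nearly all actives have a fitted effect of over 30% in size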
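50 nM RECQ1T1 preincubated 15 min with compound in Tris pH 8.0 buffer with MgCl2, DTT, Tween-20 and 2.5 ug/ml poly(dI-dC); started with 200 nM TAMRA/BHQ-2 forked duplex and 2 mM ATP. Unwinding read as fluorescence (525/598 nm), two reads 2 h apart.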
APE1 inh-1: blocks human APE1 abasic DNA cleavage; recombinant APE1, TAMRA/BHQ-2 abasic DNA cleavage fluorescence; Potency, µM (highest dose often 65.8 µM), without a hit: at the highest dose activity change, negative = inhibition, most hits filed as inhibitors; 0.35% of 350,000 active; AID 2517;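 note: plate controls were vehicle for no effect and reference inhibitor for full effect; nearly all actives have a fitted effect of over 55% in size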
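Measures dequenching upon AP-site incision of a 5'-TAMRA/3'-BHQ-2 THF-containing duplex, 50 nM; human APE1 0.75 nM after 15 min room-temperature exposure to compound; kinetic three-point read at one-minute spacing.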
KDM4E inh: JMJD2E (human) inhibition; JMJD2E catalytic domain, FDH-coupled NADH fluorescence (FDH is formaldehyde dehydrogenase); Potency, µM (top dose mostly 57.1 µM), inactives show at the highest dose activity change, negative = inhibition, usual class: inhibitors; 1.6% of 230,000 active; active = well fitted inhibition curve with a large enough effect, not every such curve was filed as active; inconclusive = small, poorly fitted or top-dose-only effect, or another doubt; inactive = no such curve, though single readings can be large or run the other way;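 note: 0% = wells with enzyme and -100% = buffer wells without enzyme; nearly all actives have a fitted effect of over 50% in size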
PKM2 act: PKM2 (human) enzyme activation | Potency, µM (top dose mostly 57.5 µM), inactives show at the highest dose activation, usual class: activators | purified PKM2, Kinase-Glo ATP luminescence, activation; response scale: 0% is enzyme alone, no compound | 0.34% of 260,000 active; note: nearly all actives have a fitted effect of over 55% in size
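Purified hPK-M2 (>95% pure) converted ADP (0.1 mM final) to ATP with 0.5 mM PEP in 50 mM imidazole pH7.2, KCl, MgCl2, Tween 20, BSA; 1 h at room temperature. ATP detected by Kinase-Glo luminescence.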
DNA dye displace: displaces fluorescent dye from DNA, flagging APE1 artifacts; shares compounds with APE1 inh-1; DNA fluorescent dye displacement counterscreen, fluorescence; Potency, µM (top dose mostly 28.5 µM), for the others: at the top dose activity change, negative = inhibition, usual class: inhibitors; 7% of 480 active;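 note: loss of thiazole orange fluorescence as the dye is displaced from duplex DNA; 0% = ThO with dsDNA and no compound and -100% = ThO without dsDNA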
EndoIV counter: counter-screen for APE1 inhibitors: inhibitors of E. coli endonuclease IV | shares compounds with APE1 inh-1 | E. coli Endo IV, fluorogenic AP-site DNA cleavage | Potency, µM (series often up to 27.1 µM), for the others: at the top dose activity change, negative = inhibition, usual class: inhibitors | 4% of 560 active | AID 2565;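 note: plate controls were uninhibited enzyme wells for no effect and no enzyme buffer wells for full effect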
APE1 inh-2: APE1 (human) endonuclease inhibition, confirmation; shares compounds with APE1 inh-1; purified APE1, fluorogenic abasic-site DNA cleavage; Potency, µM (highest dose often 57.1 µM), for the others: top-dose activity change, negative = inhibition, actives largely listed as inhibitors; 44% of 750 active; note: nearly all actives have a fitted effect of over 30% in size
APE1 FP: compounds that displace a DNA probe from human APE1 | Potency, µM (top dose mostly 28.5 µM), without a hit: top-dose activity, negative = inhibition, most hits filed as inhibitors | APE1 binding to TAMRA-labelled double-stranded DNA, fluorescence polarization displacement | shares compounds with APE1 inh-1 | 7% of 480 active
* hit, by the source's call; i = inactive; ? = inconclusive; · = not tested or not shown; ! = not confirmed by another sample; [ ] = another dose, or the depositor's remark. The full list was thinned out, with hits kept by preference. Unless noted, calls come from the whole dose curve; as a rule, active = well fitted curve in the direction sought with a large enough effect; inconclusive = small, poorly fitted or top-dose-only effect, or another doubt; inactive = no such curve, though single readings can be large; an effect the other way counts as inactive or inconclusive. Unless noted, % is set by controls: 0 for no effect and ±100 for the full control effect; potency is the fitted concentration of half-maximal effect.

SMILES	BLM inh	RECQ1 helicase	APE1 inh-1	KDM4E inh	PKM2 act	DNA dye displace	EndoIV counter	APE1 inh-2	APE1 FP
O=C(O)c1ccc(CSc2nnc(-c3cccc(S(=O)(=O)NC4CCCC4)c3)n2-c2ccc(F)cc2)cc1	·	·	61.4%	·	·	·	·	·	·
Cc1nc(SCC(=O)O)c(C#N)c2c1CCCC2	-2.2%	-26.7%	?	-6.5%	3.9%	·	·	?	·
Cc1cccc(Nc2ccc3nonc3c2[N+](=O)[O-])c1C	-5.3%	·	19.7%	·	·	·	·	·	·
COc1cc(NC(=O)CCNS(=O)(=O)c2ccc3c(c2)CCC(=O)N3)cc(OC)c1	0.1%	-12.3%	-4.1%	-2.3%	-15.2%	·	·	·	·
O=c1c(O)c(-c2ccc(O)cc2O)oc2cc(O)cc(O)c12	-9.5%	7.08µM*	14.1µM*	25.1µM*	5.6%	·	5.3%[57.1 µM]	-23.8%	·
OC[C@@H](O)C(O)[C@H](O)CO	·	·	-4.4%	·	·	·	·	·	·
ONCc1ccccc1	2.4%	-1.0%	-4.6%	·	·	·	·	·	·
Cc1cc2sc3ccccc3c(=O)c2c(C)c1O	-4.3%	-3.8%	-1.5%	6.4%	3.0%	·	·	·	·
Nc1nonc1-c1nc2ccccc2n1CC(=O)N/N=C/c1ccc(-c2cccc(C(=O)O)c2)o1	?	-21.2%	?	?	?	-4.3%	-1.9%	12.6µM*	-3.9%
CCOC(=O)c1c(Nc2ccc(OC)cc2)nnc(-c2ccccc2)c1-c1ccccc1	-9.9%	·	·	·	·	·	·	·	·
CCc1ccc(NC(=O)Cn2ncc3c4ccccc4n(C)c3c2=O)cc1	-2.5%	4.7%	7.7%	?	1.4%	·	·	·	·
OCCN(Cc1ccccc1)Cc1ccccc1Cl	-19.3%	-1.9%	-3.3%	?	-0.8%	·	·	·	·
COc1cc(-c2ccc(N=Nc3ccc4c(S(=O)(=O)O)cc(S(=O)(=O)O)c(N)c4c3O)c(OC)c2)ccc1N=Nc1ccc2c(S(=O)(=O)O)cc(S(=O)(=O)O)c(N)c2c1O	?	4.47µM*	1.41µM*	3.55µM*	·	·	6.31µM*!	1µM*	·
Nc1ncnc2c1ncn2[C@@H]1O[C@H](COP(=O)(O)OP(=O)(O)OP(=O)(O)OP(=O)(O)OC[C@@H]2O[C@H](n3cnc4c(N)ncnc43)[C@@H](O)[C@@H]2O)[C@H](O)[C@H]1O	·	-5.7%	-0.2%	?	·	·	·	·	·
O=c1cc(-c2ccc(O)cc2)oc2c1ccc1ccccc12	·	·	-0.4%	·	·	·	·	·	·
COc1cc([N+](=O)[O-])cc(/C=N/NC(=O)CC#N)c1O	-15.5%	?	?	?	1.3%	-6.9%	1.1%	?	?
CCC(=O)N1CCc2cc(S(=O)(=O)CCC(=O)Nc3cc(Cl)ccc3OC)ccc21	-0.1%	·	·	·	·	·	·	·	·
C=C(C)C(=O)Nc1cccc(C2=NOC3(C2)C[C@H](C(N)=O)N(C(=O)COc2ccc(Cl)cc2)C3)c1 (stereo partly drawn)	-14.5%	17.8µM*	?	-11.5%	1.1%	·	·	?	·
COc1cc(C(=O)Nc2cccc(OCc3cc(=O)n4c(C)csc4n3)c2)cc(OC)c1OC	-3.9%	·	·	·	·	·	·	·	·
O=c1cc(-c2ccc(O)cc2)oc2c(O)c(O)c(O)c(O)c12	10µM*	12.6µM*	4.47µM*	12.6µM*	-46.3%	-14.4%	5.8%	0.501µM*	12.0%
N=c1ccn2c(n1)O[C@H]1[C@@H](O)[C@@H](CO)O[C@H]12	·	0.2%	0.6%	6.5%	·	·	·	·	·
COc1ccc(OCc2cc(C(=O)O)c(C)o2)cc1	5.1%	12.7%	25.1µM*	2.1%	-1.8%	·	·	39.8µM*	·
Cc1ccc(C(=O)O)cc1-c1ccc(/C=C2/NC(=O)N(c3ccccc3)C2=O)o1	12.0%	17.8µM*	11.2µM*	?	21.8%	-9.5%	31.6%	?	-7.9%
COCCN1C(=O)C(CC(=O)Nc2ccccc2)SC1=Nc1ccc(OC)cc1 (stereo not drawn)	-4.4%	-13.4%	-1.5%	10.5%	5.6%	·	·	·	·
COc1cc(O)cc2cc3c(c(O)c12)C(=O)CC(C)(O)O3 (stereo not drawn)	-17.7%	-6.7%	?	?	-0.5%	19.1%	4.7%	14.1µM*	?
SMILES	BLM inh	RECQ1 helicase	APE1 inh-1	KDM4E inh	PKM2 act	DNA dye displace	EndoIV counter	APE1 inh-2	APE1 FP
C/C(=N\NC(=O)CSCc1ccc([N+](=O)[O-])cc1)c1ccccc1	-10.8%	-7.9%	-5.0%	10.2%	-1.8%	·	·	·	·
Cc1ccc(/C=C(\CCC(=O)O)c2nc3ccccc3s2)cc1[N+](=O)[O-]	-3.8%	-4.4%	1.8%	8.8%	3.2%	·	·	·	·
CCCCc1nc2c(c3c1C[C@H](C)OC3)CN(C(=O)NCCCC(=O)OCC)CC2	-1.4%[12.4 µM]	i[11.5 µM]	1.0%[12.4 µM]	-5.4%[11.4 µM]	-9.2%[11.5 µM]	·	·	·	·
CC(C)=CCC/C(C)=C/CO/N=C1/C[C@@H](O)[C@@H](O)[C@@H]2[C@@H]3C(=O)N(Cc4ccccc4)C(=O)[C@H]3CC[C@@H]12	3.1%[12.4 µM]	i[11.5 µM]	?	·	·	·	·	·	·
COC(=O)c1ccccc1S(=O)(=O)N1CCc2nc(COc3ccccc3)c3c(c2C1)CO[C@@H](C)C3	0.7%[12.4 µM]	i[11.5 µM]	-3.8%[12.4 µM]	2.4%[11.4 µM]	-7.1%[11.5 µM]	·	·	·	·
Fc1ccc(N2N=C(c3cccs3)CC2c2ccccc2)cc1 (stereo not drawn)	-10.8%	-9.5%	4.3%	?	2.8%	·	·	-26.3%	·
CCOC(=O)c1sc2nc3c(SCCC(=O)O)cc(C(=O)c4cc(OC)ccc4O)cn3c(=O)c2c1C	?	?	1.58µM*	?	-0.5%	?	10.8%	2.24µM*	?
CC(=O)Nc1ccc(SCC(=O)N2CCN(S(=O)(=O)c3ccccc3)CC2)cc1	0.9%	·	-7.0%	·	?	·	·	·	·
Cc1cc(C(=O)Nc2sc(C)c(C)c2C#N)no1	-2.8%	-8.5%	4.3%	-4.6%	1.3%	·	·	·	·
O=c1c(O)cccc2cc(O)c(O)c(O)c12	12.6µM*	2.51µM*	0.708µM*	3.98µM*	?	·	-1.6%[57.1 µM]	0.447µM*	·

Assay outcomes: PubChem BioAssay, National Center for Advancing Translational Sciences (NCATS)
